CD11b adhes inh: inhibitors of CD11b/CD18 adhesion to fibrinogen, primary screen, K562 cells, luminescence; Integrin beta-2 (Homo sapiens) + Integrin alpha-M (Homo sapiens), P05107+P11215; ATPlite luminescence; Mn2+ added to activate the integrin; inhibition, % at 10 µM; 93,000 tested, 0.54% active; AID 1497, 2009;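 active means primary inhibition of 50% or more at 10 µM, then 40% or more on retest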
FAK inh: FAK kinase inhibitors, primary screen, biochemical; biochemical FAK kinase activity assay; inhibition, %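 (tested at 7 µM)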; 97,000 tested, 0.84% active; AID 727, 2007; in the data active means inhibition above about 19%;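 further: 0% = DMSO and 100% = reference compound high control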
ERa coact pot: enhancers of ERα–SRC-1 coactivator binding, primary screen, biochemical, TR-FRET, ERα LBD, low estradiol. coactivator binding (% of control), % at 25.6 µM. Estrogen receptor (Homo sapiens), P03372. AID 639, 2007. 86,000 tested, 1.3% active. TR-FRET ERalpha-LBD/SRC-Cy5 coactivator binding, 2 h; 100 = basal binding, no effect; in the data active means activity above about 200%;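 further: binding measured in presence of low estradiol as agonist stimulus; 0% = peptide alone without receptor and 100% = receptor with peptide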
Target sequence (P03372 whole entry, looked up, the tested form may be a part): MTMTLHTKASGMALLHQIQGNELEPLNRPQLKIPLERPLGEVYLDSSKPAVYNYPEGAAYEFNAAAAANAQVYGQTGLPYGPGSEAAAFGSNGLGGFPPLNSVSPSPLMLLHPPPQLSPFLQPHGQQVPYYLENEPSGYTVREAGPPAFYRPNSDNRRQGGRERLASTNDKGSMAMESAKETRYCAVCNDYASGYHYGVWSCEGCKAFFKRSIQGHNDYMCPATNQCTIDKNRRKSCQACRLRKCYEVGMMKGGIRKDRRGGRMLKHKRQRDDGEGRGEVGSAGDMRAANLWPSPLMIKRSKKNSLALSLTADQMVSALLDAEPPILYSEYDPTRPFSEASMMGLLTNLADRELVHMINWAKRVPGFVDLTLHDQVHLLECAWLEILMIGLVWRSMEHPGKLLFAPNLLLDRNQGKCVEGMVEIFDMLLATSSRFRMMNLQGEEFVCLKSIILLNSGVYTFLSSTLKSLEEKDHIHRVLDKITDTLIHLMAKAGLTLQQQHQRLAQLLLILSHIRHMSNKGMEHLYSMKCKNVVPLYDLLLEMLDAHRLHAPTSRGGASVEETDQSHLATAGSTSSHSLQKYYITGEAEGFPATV
CD11b adhes enh: enhancers of CD11b/CD18 adhesion to fibrinogen, primary screen, K562 cells, luminescence; activation, % at 10 µM; Integrin beta-2 (Homo sapiens) + Integrin alpha-M (Homo sapiens), P05107+P11215; 93,000 tested, 0.07% active; AID 1499, 2009; ATPlite luminescence;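 active means 10 µM primary screen giving 50% or more activity, confirmed by 40% or more on retest at that dose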
ERb coact inh: inhibitors of ERβ-SRC1 coactivator interaction, primary screen, biochemical, TR-FRET, ERβ LBD, SRC-1 peptide; 86,000 tested, 1.3% active; TR-FRET ER-beta LBD / SRC1-Cy5 peptide binding; receptor agonist-loaded with 1 µM estradiol; inhibition, % at 25.6 µM; AID 633, 2007; Estrogen receptor beta (Homo sapiens), Q92731;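 active means compounds whose percent inhibition of the receptor-coactivator binding signal exceeds about 50% in the single-dose screen, limit read from the data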;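 further: 0% = receptor plus peptide wells without compound and 100% = peptide-only wells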
ERa coact inh: ERα–SRC-1 coactivator interaction inhibitors, primary screen, biochemical, TR-FRET, ERα LBD, estradiol-bound; AID 629, 2007; 86,000 tested, 1.7% active; inhibition, % at 25.6 µM; TR-FRET ER-alpha LBD / SRC-1 peptide; Estrogen receptor (Homo sapiens), P03372; in the data active means inhibition above about 50%;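 further: 0% = receptor plus peptide control and 100% = peptide only without receptor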
* hit, by the source's call; / = not tested or not shown; [ ] = remark or other dose. Sampled rows, rich in hits. Any-hit rate of the full collection: about 3.5%.

SMILES	CD11b adhes inh	FAK inh	ERa coact pot	CD11b adhes enh	ERb coact inh	ERa coact inh
COC(=O)C1=C(C)Nc2nc(-c3ccccc3)nn2C1c1ccc(C)o1 (stereo not given)	-13.4	4.0	113.1	0.9	-5.3	-5.8
CC1CCCN(C(=O)COC(=O)c2n[nH]c3ccccc23)C1 (stereo not given)	1.1	2.2	114.4	-3.2	-6.7	56.6*
Cc1ccc(NC(=O)c2cnc3scc(C)n3c2=O)c(C)c1	/	/	220.0*	/	38.9	50.4*[fluorescence artefact?]
O=c1c(N2CCOCC2)nsnc1N1CCOCC1	35.5	/	115.2	-4.1	2.4	2.1
CCCOc1ccc(C2/C(=C(/O)c3ccc(F)cc3)C(=O)C(=O)N2CCCN(C)C)cc1 (stereo not given)	-2.8	-1.1	89.7	1.2	-10.0	-9.0
Cc1ccc(S(=O)(=O)C(C#N)c2nc3ccccc3nc2N2CCCCC2)cc1 (stereo not given)	27.2	/	59.5	-3.5	2.7	4.1
COc1nc(C)nc(NC(=O)NS(=O)(=O)c2ccc(C)cc2)n1	-6.4	4.2	79.8	5.2	50.6*[fluorescence artefact?]	4.8
O=S(=O)(NCC(O)COCc1ccco1)c1cccs1 (stereo not given)	-3.2	/	89.9	1.5	50.4*	52.8*[fluorescence artefact?]
Cc1csc(NC(=O)c2cc(-c3ccco3)nc3ccccc23)n1	4.8	/	/	69.6	/	/
O=C(Cn1nnc(-c2cc(Cl)ccc2-n2cnnn2)n1)N1CCCc2ccccc21	-12.0	-0.2	98.5	4.4	3.3	1.1
Cn1c(=O)oc2cc(S(=O)(=O)N3CCCC(C(=O)N4CC=C(c5ccccc5)CC4)C3)ccc21 (stereo not given)	60.9*	-1.1	94.6	-3.3	1.1	-7.5
CCN1CCc2c(C#N)c(NCc3ccccc3)nc(N(CC)CC)c2C1	0.1	4.3	675.4*[fluorescence artefact?]	-0.8	-0.2	4.6
O=C(COC(=O)c1ccc(NS(=O)(=O)c2ccc3c(c2)OCCO3)cc1)NCC1CCCO1 (stereo not given)	7.3	-3.2	72.5	4.8	1.5	5.5
Cc1cc(N(C)C)c(C#N)c(NCc2ccccc2)n1	6.3	4.7	101.5	-2.6	-4.2	-0.6
O=C1Cc2ccccc2Sc2ccccc21	-10.6	3.0	/	-2.8	/	/
COc1cc(NC(=O)c2cc3c(=O)n(C)c4ccccc4c3n2C)cc(OC)c1OC	16.0	-0.3	330.2*	51.9	-5.0	-22.6
CCOC(=O)C1CCN(C(=O)C2CCN(c3nc4ccc(OC)cc4s3)CC2)CC1	/	-0.5	105.5	/	91.0*[fluorescence artefact?]	-5.5
O=C1c2cc(S(=O)(=O)NCCCO)ccc2-c2ccc(S(=O)(=O)NCCCO)cc21	1.6	-1.6	77.2	-2.3	-0.3	7.1
CCOC(=O)c1cc2c(=O)n3cccc(C)c3nc2n(Cc2ccco2)c1=NC(=O)c1cccnc1	37.8	6.1	64.1	-1.9	58.2*[fluorescence artefact?]	55.2*[fluorescence artefact?]
Cc1nc2ccc3nc(NC(=O)c4ccc5c(c4)OCCO5)sc3c2s1	-14.4	-78.0	417.8*[fluorescence artefact?]	17.2	43.7	62.4*[fluorescence artefact?]
COCCNS(=O)(=O)c1ccc2c(c1)C(=O)c1cc(S(=O)(=O)NCCOC)ccc1-2	-3.2	-1.3	77.8	1.1	55.0*[fluorescence artefact?]	-0.8
CCOc1ccc(Nc2oc(-c3ccccc3Cl)nc2C#N)cc1	5.7	2.1	22.8	1.3	30.6	70.5*
O=C1NC(c2cccs2)Nc2sc3c(c21)CCCC3 (stereo not given)	7.7	3.4	97.7	0.7	15.4	-2.4
CCOC(=O)c1c(NC(=O)CN2CCCCC2)sc2c1CCCC2O (stereo not given)	7.5	1.7	90.0	-4.1	-2.8	2.2
CCCn1nc([N+](=O)[O-])c(C(C#N)c2nc3ccccc3s2)c(Cl)c1=O (stereo not given)	95.3*	-0.5	/	-8.5	/	/
COc1cc2c3nnc(-c4ccc(F)cc4)c-3cn(Cc3ccccc3)c2cc1OC	-7.4	-1.3	424.1*[fluorescence artefact?]	11.2	38.6	32.7
N#Cc1c(NCCN)nc(NCc2ccccc2)c2c1CCN(Cc1ccccc1)C2	28.8	9.8	96.3	8.0	38.3	78.5*

High-throughput results deposited in PubChem BioAssay by several laboratories.
